Experimental data reported in the supplement of paper PMC10849652.
Targets with a hit are over-represented here; the source holds about 7,900 in all. About 0.6% of all pairs of compound and target were hits. Values without a mark were called inactive.

What was measured:
Test in all cases: log2 fold change, soluble protein after heating vs DMSO (PISA); higher = thermal stabilisation; K562 cells, 10 uM, 30 min; active = over 0.2 and 3.5 SD of the protein, either way, in both replicates (recomputed)
bafetinib = compound: Cc1ccc(NC(=O)c2ccc(CN3CC[C@H](N(C)C)C3)c(C(F)(F)F)c2)cc1Nc1nccc(-c2cncnc2)n1 [bafetinib]
Outline: (§1)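 Soluble protein was quantified by TMTpro 16plex LC-MS/MS after channel sums were equalised. It was obtained as the supernatant after 21,000xg for 90 min from pooled aliquots of K562 cells (2×10^6 cells/mL, 10 μM compound, 30 min) heated for 3 min across 48°C-58°C and extracted in PBS with 0.5% NP-40 at 4°C. Thermal stability values are relative to control samples and come from duplicates. They are given as log2 fold changes.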

[1] = compound: Cc1cccc(CC(=O)N2CCc3c2ccc(-c2cn(C)c4ncnc(N)c24)c3F)n1
Outline: as §1

nilotinib = compound: Cc1cn(-c2cc(NC(=O)c3ccc(C)c(Nc4nccc(-c5cccnc5)n4)c3)cc(C(F)(F)F)c2)cn1 [nilotinib]
Outline: as §1

[2] = compound: Cc1nc(Nc2n[nH]c3c2CN(C(=O)N[C@H](CN(C)C)c2ccccc2)C3(C)C)c2sccc2n1
Outline: as §1

dasatinib = compound: Cc1nc(Nc2ncc(C(=O)Nc3c(C)cccc3Cl)s2)cc(N2CCN(CCO)CC2)n1 [dasatinib]
Outline: as §1

[3] = compound: Cc1ncc(-c2ccnc(Nc3ccc(S(C)(=O)=O)cc3)n2)n1C(C)C
Outline: as §1

[4] = compound: Cn1cc(-c2ccc3c(c2)CCN3C(=O)Cc2cccc(C(F)(F)F)c2)c2c(N)ncnc21
Outline: as §1

[5] = compound: Cn1cc(-c2ccc3nnc(C(F)(F)c4ccc5ncccc5c4)n3n2)cn1
Outline: as §1

tipifarnib = compound: Cn1cncc1[C@@](N)(c1ccc(Cl)cc1)c1ccc2c(c1)c(-c1cccc(Cl)c1)cc(=O)n2C [tipifarnib]
Outline: as §1

mubritinib = compound: FC(F)(F)c1ccc(/C=C/c2nc(COc3ccc(CCCCn4ccnn4)cc3)co2)cc1 [mubritinib]
Outline: as §1

[6] = compound: NC(=O)Nc1cc(-c2cccc(F)c2)sc1C(=O)N[C@H]1CCCNC1
Outline: as §1

[7] = compound: NC(=O)c1cnc(N[C@@H]2CCCC[C@@H]2N)nc1Nc1cccc(-n2nccn2)c1
Outline: as §1

[8] = compound: NC1(c2ccc(-c3nc4ccn5c(=O)[nH]nc5c4cc3-c3ccccc3)cc2)CCC1
Outline: as §1

[9] = compound: NCC(=O)Nc1ccc(-n2nc(C(F)(F)F)cc2-c2ccc3c(ccc4ccccc43)c2)cc1
Outline: as §1

entinostat = compound: Nc1ccccc1NC(=O)c1ccc(CNC(=O)OCc2cccnc2)cc1 [entinostat]
Outline: as §1

vorinostat = compound: O=C(CCCCCCC(=O)Nc1ccccc1)NO [vorinostat]
Outline: as §1

citarinostat = compound: O=C(CCCCCCNC(=O)c1cnc(N(c2ccccc2)c2ccccc2Cl)nc1)NO [citarinostat]
Outline: as §1

silmitasertib = compound: O=C(O)c1ccc2c(c1)nc(Nc1cccc(Cl)c1)c1ccncc12 [silmitasertib]
Outline: as §1

[10] = compound: O=C1NC(=O)C(c2cnc3ccccn23)=C1c1cn2c3c(cc(F)cc13)CN(C(=O)N1CCCCC1)CC2
Outline: as §1

[11] = compound: c1cc(OCCN2CCCCC2)cc(-c2n[nH]c3ccc(-c4nnc[nH]4)cc23)c1
Outline: as §1

UniProt O43396, sequence (O43396 whole entry, looked up): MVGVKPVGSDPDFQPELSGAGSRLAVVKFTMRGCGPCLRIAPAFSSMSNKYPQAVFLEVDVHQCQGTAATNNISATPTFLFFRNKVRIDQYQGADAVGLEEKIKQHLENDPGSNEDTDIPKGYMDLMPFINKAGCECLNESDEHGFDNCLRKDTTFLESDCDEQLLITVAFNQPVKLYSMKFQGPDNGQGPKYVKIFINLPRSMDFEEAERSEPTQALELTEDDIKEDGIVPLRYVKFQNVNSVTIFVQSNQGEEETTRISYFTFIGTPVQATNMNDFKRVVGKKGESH
UniProt Q96K49, sequence (Q96K49 whole entry, looked up): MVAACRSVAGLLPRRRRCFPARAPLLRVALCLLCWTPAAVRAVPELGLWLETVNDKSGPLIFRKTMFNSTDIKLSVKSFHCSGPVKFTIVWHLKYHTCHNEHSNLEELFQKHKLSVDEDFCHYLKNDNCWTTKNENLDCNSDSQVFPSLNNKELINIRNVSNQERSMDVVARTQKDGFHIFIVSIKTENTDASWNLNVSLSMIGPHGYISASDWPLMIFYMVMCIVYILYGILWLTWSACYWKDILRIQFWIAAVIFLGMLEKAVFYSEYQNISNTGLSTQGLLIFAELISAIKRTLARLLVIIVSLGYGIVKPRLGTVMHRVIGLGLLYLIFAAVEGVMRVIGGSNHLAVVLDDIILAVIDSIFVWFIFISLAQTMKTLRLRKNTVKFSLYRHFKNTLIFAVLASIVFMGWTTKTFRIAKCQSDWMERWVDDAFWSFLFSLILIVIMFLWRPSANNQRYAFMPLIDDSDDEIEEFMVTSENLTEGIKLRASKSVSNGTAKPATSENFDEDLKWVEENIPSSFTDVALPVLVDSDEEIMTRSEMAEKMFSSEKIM
UniProt P28908, sequence (P28908 whole entry, looked up): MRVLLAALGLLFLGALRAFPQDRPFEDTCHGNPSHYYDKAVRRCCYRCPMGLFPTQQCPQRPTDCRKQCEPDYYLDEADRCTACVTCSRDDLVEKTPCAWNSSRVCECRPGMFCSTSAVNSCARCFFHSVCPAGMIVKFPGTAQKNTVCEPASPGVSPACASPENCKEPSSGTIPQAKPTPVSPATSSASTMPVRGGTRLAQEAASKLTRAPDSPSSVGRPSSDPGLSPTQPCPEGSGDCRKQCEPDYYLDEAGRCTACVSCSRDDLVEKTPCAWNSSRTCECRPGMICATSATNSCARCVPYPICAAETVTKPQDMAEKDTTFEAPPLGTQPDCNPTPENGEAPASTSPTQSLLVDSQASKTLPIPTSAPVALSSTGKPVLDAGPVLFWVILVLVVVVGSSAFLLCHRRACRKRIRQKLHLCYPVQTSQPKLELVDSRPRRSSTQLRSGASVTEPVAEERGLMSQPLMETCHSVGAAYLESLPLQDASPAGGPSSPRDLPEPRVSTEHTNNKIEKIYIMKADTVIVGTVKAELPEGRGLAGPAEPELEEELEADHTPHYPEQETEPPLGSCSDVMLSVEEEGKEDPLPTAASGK
UniProt Q9H3M7, sequence (Q9H3M7 whole entry, looked up): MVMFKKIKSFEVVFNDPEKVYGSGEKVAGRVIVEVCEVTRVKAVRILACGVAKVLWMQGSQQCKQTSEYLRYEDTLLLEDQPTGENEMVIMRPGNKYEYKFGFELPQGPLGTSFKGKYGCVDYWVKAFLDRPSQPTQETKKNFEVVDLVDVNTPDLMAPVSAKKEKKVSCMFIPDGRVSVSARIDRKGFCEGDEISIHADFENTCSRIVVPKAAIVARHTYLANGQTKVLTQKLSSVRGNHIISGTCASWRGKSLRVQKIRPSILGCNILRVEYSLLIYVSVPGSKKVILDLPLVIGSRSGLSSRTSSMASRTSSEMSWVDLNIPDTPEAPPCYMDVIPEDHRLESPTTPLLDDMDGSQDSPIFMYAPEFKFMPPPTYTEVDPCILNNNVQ
UniProt Q9UID3, sequence (Q9UID3 whole entry, looked up): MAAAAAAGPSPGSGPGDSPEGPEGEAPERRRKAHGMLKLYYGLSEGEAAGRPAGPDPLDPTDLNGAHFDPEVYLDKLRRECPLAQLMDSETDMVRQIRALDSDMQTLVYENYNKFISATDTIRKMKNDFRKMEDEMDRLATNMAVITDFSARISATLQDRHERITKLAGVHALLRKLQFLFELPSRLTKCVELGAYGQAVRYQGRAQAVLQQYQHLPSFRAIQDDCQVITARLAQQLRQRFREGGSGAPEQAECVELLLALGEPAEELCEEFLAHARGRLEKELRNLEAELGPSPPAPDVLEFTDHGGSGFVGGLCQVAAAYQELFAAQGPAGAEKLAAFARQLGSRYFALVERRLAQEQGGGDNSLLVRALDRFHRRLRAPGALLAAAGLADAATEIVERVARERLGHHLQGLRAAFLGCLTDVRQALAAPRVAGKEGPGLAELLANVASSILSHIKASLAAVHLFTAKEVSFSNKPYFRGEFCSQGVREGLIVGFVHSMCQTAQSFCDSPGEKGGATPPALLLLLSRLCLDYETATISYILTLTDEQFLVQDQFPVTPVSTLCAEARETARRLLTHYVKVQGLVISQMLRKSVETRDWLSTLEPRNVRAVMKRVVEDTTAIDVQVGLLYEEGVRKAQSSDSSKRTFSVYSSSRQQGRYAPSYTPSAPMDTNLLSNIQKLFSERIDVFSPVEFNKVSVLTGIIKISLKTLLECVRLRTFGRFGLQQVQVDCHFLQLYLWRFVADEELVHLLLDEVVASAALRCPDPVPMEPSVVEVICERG
UniProt Q9HAV4, sequence (Q9HAV4 whole entry, looked up): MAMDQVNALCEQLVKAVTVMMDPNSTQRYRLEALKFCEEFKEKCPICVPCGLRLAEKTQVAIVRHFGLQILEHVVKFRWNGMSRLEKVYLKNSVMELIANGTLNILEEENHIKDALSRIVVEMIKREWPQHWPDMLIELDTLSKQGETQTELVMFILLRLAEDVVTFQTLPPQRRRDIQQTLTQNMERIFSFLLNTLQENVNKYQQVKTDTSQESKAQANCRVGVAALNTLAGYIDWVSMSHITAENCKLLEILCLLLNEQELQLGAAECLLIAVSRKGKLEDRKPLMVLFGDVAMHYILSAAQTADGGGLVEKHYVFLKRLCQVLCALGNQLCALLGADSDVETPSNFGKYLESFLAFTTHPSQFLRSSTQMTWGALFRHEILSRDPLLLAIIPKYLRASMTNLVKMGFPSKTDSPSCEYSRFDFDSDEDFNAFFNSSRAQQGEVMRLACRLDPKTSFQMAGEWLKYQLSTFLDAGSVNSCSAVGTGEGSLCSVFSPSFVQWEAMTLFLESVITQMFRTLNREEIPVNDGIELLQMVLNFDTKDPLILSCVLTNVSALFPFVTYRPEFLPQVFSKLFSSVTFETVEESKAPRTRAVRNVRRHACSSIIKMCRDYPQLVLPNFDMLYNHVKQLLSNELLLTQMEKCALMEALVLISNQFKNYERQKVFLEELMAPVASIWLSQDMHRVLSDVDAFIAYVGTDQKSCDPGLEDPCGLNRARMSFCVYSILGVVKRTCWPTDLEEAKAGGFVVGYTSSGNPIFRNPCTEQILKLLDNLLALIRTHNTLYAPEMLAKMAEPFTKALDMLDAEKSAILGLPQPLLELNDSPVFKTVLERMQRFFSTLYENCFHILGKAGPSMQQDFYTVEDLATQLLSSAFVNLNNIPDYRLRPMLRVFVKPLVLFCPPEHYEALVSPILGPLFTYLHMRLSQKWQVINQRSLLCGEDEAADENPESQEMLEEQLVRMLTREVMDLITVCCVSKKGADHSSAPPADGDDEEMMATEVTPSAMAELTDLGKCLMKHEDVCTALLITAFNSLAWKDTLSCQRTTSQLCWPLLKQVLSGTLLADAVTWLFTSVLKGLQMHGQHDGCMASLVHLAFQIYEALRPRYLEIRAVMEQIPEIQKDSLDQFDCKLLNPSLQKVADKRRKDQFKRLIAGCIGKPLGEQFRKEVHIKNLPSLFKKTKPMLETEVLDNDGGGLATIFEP
UniProt P07951, sequence (P07951 whole entry, looked up): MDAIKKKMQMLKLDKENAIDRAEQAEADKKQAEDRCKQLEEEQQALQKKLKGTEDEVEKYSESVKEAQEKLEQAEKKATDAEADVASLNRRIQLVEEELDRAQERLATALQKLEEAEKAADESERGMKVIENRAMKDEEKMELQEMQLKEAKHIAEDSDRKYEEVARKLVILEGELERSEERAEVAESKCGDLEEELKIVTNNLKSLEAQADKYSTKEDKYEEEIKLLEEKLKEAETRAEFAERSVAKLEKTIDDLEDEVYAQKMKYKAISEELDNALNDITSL
UniProt O94874, sequence (O94874 whole entry, looked up): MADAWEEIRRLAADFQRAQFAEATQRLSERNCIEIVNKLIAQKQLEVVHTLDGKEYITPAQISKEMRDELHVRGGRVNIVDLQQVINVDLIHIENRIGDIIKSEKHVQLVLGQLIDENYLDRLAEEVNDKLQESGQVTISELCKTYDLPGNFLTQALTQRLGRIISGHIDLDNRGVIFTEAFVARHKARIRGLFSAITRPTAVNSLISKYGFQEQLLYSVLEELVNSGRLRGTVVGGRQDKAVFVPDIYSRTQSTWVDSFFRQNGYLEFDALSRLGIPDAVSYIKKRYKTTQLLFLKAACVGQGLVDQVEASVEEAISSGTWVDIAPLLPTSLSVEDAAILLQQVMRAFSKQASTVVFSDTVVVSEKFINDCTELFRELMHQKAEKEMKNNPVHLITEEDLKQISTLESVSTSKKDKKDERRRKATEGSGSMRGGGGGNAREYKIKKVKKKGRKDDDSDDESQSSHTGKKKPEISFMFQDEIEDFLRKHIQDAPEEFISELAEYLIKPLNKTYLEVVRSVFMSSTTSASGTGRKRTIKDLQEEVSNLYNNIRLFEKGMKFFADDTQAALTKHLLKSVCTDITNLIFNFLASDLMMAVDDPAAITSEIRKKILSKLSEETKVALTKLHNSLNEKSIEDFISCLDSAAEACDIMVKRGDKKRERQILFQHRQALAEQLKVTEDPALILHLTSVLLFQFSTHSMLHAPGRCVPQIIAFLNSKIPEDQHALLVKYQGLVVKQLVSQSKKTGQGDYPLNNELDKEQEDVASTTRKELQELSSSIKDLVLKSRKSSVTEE

Target	log2 fold change (bafetinib)	log2 fold change [1]	log2 fold change (nilotinib)	log2 fold change [2]	log2 fold change (dasatinib)	log2 fold change [3]	log2 fold change [4]	log2 fold change [5]	log2 fold change (tipifarnib)	log2 fold change (mubritinib)	log2 fold change [6]	log2 fold change [7]	log2 fold change [8]	log2 fold change [9]	log2 fold change (entinostat)	log2 fold change (vorinostat)	log2 fold change (citarinostat)	log2 fold change (silmitasertib)	log2 fold change [10]	log2 fold change [11]
TOE1 (UniProt Q96GM8)	0.301	0.033	0.152	0.178	0.097	0.017	-0.113	-0.072	-0.036	0.111	0.09	-0.011	0.104	-0.01	-0.038	-0.047	0.011	0.026	0.122	-0.18
VPS51 (UniProt Q9UID3)	0.009	0.039	-0.089	-0.037	-0.126	-0.042	-0.075	-0.008	-0.095	0.083	-0.02	-0.119	-0.082	-0.048	0.07	-0.035	-0.002	0.068	0.022	0.1
UFL1 (UniProt O94874)	0.032	0.018	-0.119	-0.009	-0.165	0.083	-0.013	-0.007	-0.052	0.062	-0.06	-0.013	-0.107	-0.066	0.059	0.074	0.063	0.029	-0.013	-0.048
TMEM189-UBE2V1 (UniProt I3L0A0)	-0.038	-0.035	-0.012	0.229 (active)	-0.009	0.055	0.015	0.069	0.056	0.026	0.06	-0.018	-0.063	-0.018	-0.097	0.005	0.046	-0.058	0.009	-0.016
VTA1 (UniProt Q9NP79)	-0.035	0.081	-0.07	-0.011	-0.109	-0.005	0.035	0	-0.109	0.033	-0.029	0.018	-0.185	-0.045	0.036	0.036	0.054	0.023	-0.076	0.009
XPO5 (UniProt Q9HAV4)	-0.037	0.036	-0.07	-0.118	-0.11	-0.054	0.026	0.004	-0.071	0.006	-0.025	-0.068	-0.234 (active)	-0.074	0.046	0.065	0.068	-0.003	-0.022	-0.042
TRAPPC8 (UniProt Q9Y2L5)	-0.037	0.044	-0.055	-0.04	-0.133	0.059	0	0.004	-0.013	0.045	-0.039	-0.082	-0.168	-0.028	0.042	0.053	0.051	0.07	-0.016	-0.205
USP9X (UniProt Q93008)	-0.016	0.071	-0.099	-0.056	-0.122	-0.004	-0.052	-0.021	-0.126	0.052	0	-0.062	-0.174	-0.041	0.037	0.06	0.032	0.017	-0.015	-0.056
TXNIP (UniProt Q9H3M7)	0.03	-0.072	0.018	0.185	0.005	-0.264	0.105	-0.105	0.199	-0.264	0.091	-0.024	0.19	0.007	-0.009	0.018	0.071	0.115	-0.079	0.005
VARS2, A0A0G2JL52	-0.051	0	-0.043	0.012	0.009	0.003	0.037	-0.021	-0.01	-0.049	0.013	-0.01	-0.087	-0.062	0.028	0.106	0.006	-0.005	-0.048	-0.017
UHRF1BP1 (UniProt Q6BDS2)	0.042	0.015	0.138	0.003	0.044	-0.023	0.045	0.021	-0.005	0.028	-0.019	0.074	0.019	0.029	-0.058	0.004	-0.012	-0.043	-0.032	0.007
UBLCP1 (UniProt Q8WVY7)	0.016	-0.034	-0.101	0.074	-0.063	0.116	-0.052	0.006	-0.072	0.155	-0.084	-0.009	-0.165	-0.048	0.122	0	0.085	0.049	-0.142	0.035
TPM2 (UniProt P07951)	0.034	0.003	0.126	-0.097	0.072	0.064	-0.019	-0.015	0.086	0.025	0.119	0.081	0.157	0.201	0.077	-0.077	0.103	-0.07	0.162	0.171
TNFRSF8 (UniProt P28908)	0.01	-0.089	0.074	-0.049	0.032	0.043	0.014	0.032	0.042	0.069	-0.12	0.128	0.106	0.025	-0.066	-0.078	-0.003	-0.052	-0.053	-0.025
TMEM87B (UniProt Q96K49)	-0.138	0.015	0.037	-0.072	0.002	0.05	-0.077	-0.08	0.069	0.006	-0.098	-0.062	-0.266	-0.1	0.135	0.057	0.021	0.096	-0.032	-0.117
TXNL1 (UniProt O43396)	0.04	0.005	-0.035	-0.006	-0.074	0.008	-0.004	-0.035	-0.06	0.057	-0.048	-0.013	-0.084	-0.015	0.028	0.018	0.087	0.074	-0.004	-0.03
